This is an account of results in ChEMBL document CHEMBL2218924, “A broad activity screen in support of a chemogenomic map for kinase signalling research and drug discovery” (Biochem J, 2013).

Assay [1] concerns the target Insulin receptor (Homo sapiens) (UniProt P06213). The following applies: at 10 µM.
For assay [2] the target is unchanged. The following applies: at 1 µM.
The target is the same in assay [3]. The following applies: at 10 µM. The source holds these as a separate data set.
Assay [4] deals with Interleukin-1 receptor-associated kinase 1 (Homo sapiens) (UniProt P51617). The following applies: at 1 µM.
Interleukin-1 receptor-associated kinase 1 (Homo sapiens), sequence (P51617 whole entry, looked up): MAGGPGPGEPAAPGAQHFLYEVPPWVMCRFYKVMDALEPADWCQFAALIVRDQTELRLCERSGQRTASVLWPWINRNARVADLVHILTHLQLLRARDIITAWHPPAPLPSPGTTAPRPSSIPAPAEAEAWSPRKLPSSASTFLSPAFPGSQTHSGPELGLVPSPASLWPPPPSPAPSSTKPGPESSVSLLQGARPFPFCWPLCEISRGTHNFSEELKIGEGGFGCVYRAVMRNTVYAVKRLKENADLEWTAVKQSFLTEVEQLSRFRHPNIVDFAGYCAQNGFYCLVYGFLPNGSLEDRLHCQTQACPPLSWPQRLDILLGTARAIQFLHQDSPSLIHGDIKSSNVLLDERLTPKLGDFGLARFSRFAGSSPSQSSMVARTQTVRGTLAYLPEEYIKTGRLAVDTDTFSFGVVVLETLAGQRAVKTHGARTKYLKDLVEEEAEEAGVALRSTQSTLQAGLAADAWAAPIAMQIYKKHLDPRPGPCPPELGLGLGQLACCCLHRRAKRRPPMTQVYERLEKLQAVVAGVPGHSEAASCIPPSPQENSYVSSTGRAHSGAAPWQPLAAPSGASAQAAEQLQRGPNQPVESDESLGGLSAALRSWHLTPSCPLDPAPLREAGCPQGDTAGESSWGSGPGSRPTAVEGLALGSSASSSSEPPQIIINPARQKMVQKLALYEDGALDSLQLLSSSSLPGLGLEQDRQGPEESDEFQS
Assay [5] has the same target. The following applies: at 10 µM.
In assay [6] the target is T1, Interleukin-1 receptor-associated kinase 4 (Homo sapiens) (UniProt Q9NWZ3).
T1 sequence (whole entry): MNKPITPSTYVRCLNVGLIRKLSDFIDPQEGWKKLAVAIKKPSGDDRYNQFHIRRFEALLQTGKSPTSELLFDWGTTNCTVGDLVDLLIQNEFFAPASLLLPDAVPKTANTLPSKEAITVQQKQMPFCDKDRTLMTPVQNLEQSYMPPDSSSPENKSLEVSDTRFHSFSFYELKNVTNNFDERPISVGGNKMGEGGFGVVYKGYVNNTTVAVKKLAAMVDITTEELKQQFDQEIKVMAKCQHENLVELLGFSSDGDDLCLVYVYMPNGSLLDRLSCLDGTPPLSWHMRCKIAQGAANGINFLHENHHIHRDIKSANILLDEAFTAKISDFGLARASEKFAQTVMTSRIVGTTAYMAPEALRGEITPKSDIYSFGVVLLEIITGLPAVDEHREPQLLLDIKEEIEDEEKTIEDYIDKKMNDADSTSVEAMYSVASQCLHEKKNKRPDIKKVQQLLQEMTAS
The following applies: at 1 µM.

In assay [7] the target is T1, Interleukin-1 receptor-associated kinase 4 (Homo sapiens). The following applies: at 10 µM.
In assay [8] the target is Insulin receptor-related protein (Homo sapiens) (UniProt P14616). The following applies: at 1 µM.
Insulin receptor-related protein (Homo sapiens), sequence (P14616 27-742 limits assumed): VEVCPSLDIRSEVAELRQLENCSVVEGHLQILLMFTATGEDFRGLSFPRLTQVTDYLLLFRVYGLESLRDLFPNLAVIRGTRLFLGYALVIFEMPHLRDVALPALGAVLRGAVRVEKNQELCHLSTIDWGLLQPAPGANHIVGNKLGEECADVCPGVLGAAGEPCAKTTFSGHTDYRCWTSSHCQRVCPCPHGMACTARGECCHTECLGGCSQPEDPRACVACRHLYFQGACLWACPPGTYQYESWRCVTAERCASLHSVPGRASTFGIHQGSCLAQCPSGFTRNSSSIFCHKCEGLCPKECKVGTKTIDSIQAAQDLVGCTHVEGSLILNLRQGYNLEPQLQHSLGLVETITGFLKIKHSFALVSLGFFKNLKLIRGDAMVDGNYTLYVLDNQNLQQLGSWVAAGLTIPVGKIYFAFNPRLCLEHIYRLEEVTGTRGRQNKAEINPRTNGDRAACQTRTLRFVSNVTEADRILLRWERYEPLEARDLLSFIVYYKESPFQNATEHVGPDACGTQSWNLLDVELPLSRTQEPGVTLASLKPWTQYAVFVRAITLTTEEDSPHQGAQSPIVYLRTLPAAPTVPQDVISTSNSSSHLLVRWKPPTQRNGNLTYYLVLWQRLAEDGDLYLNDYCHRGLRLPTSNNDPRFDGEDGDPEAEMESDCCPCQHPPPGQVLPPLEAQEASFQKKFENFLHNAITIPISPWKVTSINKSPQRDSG
Insulin receptor-related protein (Homo sapiens), sequence (P14616 747-1297 limits assumed): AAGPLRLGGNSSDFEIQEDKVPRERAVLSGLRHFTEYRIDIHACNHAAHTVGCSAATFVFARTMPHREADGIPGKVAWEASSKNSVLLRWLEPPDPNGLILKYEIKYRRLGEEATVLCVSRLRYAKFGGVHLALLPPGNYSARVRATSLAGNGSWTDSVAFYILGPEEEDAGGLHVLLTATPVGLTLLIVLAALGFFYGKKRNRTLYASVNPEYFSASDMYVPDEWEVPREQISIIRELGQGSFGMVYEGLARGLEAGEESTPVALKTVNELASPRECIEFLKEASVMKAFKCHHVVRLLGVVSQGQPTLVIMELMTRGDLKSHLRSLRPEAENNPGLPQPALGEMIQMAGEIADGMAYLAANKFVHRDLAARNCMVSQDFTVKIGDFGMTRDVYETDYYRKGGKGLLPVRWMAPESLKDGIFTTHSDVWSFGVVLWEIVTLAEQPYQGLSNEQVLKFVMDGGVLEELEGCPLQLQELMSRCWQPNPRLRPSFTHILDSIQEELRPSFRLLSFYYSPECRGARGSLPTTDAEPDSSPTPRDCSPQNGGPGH
The target is the same in assay [9]. The following applies: at 10 µM.
For assay [10], the target named is T2, Tyrosine-protein kinase ITK/TSK (Homo sapiens) (UniProt Q08881).
T2 sequence (whole entry): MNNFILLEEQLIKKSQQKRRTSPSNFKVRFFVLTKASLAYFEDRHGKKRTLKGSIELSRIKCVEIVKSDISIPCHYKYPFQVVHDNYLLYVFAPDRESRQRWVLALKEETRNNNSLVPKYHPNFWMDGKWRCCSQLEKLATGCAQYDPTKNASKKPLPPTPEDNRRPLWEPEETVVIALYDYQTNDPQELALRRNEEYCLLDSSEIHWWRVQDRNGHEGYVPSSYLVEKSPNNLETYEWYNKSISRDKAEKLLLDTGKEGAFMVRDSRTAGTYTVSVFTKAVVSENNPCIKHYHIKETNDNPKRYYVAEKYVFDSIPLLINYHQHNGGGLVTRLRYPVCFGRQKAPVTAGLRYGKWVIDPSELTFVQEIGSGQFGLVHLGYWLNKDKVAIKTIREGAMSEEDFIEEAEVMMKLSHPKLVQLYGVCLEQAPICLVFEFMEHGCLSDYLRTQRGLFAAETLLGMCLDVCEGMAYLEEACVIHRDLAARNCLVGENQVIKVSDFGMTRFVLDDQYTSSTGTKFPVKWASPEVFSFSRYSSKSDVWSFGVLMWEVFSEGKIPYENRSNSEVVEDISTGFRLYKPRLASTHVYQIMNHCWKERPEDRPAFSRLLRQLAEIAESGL
The following applies: at 1 µM.

Assay [11] addresses T2, Tyrosine-protein kinase ITK/TSK (Homo sapiens). The following applies: at 10 µM.
Assay [12] deals with Tyrosine-protein kinase JAK2 (Homo sapiens) (UniProt O60674). The following applies: at 1 µM.
Tyrosine-protein kinase JAK2 (Homo sapiens), sequence (O60674 whole entry): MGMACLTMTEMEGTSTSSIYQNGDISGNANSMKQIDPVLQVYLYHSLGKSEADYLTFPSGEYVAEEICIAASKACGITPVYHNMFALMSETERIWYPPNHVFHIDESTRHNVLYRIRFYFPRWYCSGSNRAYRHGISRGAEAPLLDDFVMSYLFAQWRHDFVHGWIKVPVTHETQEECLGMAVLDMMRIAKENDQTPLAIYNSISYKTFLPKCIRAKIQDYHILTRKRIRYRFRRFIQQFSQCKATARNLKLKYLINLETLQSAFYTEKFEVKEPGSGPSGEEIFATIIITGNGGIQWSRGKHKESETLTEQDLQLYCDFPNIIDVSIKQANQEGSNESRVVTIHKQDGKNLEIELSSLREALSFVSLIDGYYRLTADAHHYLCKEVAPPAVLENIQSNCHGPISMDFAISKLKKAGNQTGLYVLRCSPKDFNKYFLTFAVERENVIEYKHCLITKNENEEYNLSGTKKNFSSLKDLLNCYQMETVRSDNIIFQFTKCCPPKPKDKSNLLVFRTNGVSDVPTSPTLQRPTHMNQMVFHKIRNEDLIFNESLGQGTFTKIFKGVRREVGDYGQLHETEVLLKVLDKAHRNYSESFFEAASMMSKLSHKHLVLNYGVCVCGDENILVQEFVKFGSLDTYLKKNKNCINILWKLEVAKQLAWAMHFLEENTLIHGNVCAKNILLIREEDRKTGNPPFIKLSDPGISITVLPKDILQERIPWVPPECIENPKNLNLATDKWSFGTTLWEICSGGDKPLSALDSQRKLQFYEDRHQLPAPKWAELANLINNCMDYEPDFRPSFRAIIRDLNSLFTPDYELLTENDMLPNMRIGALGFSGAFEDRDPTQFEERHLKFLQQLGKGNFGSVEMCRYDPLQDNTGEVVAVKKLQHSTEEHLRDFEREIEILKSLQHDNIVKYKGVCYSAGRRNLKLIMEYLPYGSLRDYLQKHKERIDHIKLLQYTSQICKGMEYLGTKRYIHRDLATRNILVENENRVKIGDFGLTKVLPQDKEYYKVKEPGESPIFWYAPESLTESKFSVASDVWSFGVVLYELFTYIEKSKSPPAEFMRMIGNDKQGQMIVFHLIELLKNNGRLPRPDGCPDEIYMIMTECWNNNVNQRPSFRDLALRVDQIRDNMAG
The target is the same in assay [13]. The following applies: at 10 µM.
In assay [14] the target is T3, Tyrosine-protein kinase JAK3 (Homo sapiens) (UniProt P52333).
T3 sequence (whole entry): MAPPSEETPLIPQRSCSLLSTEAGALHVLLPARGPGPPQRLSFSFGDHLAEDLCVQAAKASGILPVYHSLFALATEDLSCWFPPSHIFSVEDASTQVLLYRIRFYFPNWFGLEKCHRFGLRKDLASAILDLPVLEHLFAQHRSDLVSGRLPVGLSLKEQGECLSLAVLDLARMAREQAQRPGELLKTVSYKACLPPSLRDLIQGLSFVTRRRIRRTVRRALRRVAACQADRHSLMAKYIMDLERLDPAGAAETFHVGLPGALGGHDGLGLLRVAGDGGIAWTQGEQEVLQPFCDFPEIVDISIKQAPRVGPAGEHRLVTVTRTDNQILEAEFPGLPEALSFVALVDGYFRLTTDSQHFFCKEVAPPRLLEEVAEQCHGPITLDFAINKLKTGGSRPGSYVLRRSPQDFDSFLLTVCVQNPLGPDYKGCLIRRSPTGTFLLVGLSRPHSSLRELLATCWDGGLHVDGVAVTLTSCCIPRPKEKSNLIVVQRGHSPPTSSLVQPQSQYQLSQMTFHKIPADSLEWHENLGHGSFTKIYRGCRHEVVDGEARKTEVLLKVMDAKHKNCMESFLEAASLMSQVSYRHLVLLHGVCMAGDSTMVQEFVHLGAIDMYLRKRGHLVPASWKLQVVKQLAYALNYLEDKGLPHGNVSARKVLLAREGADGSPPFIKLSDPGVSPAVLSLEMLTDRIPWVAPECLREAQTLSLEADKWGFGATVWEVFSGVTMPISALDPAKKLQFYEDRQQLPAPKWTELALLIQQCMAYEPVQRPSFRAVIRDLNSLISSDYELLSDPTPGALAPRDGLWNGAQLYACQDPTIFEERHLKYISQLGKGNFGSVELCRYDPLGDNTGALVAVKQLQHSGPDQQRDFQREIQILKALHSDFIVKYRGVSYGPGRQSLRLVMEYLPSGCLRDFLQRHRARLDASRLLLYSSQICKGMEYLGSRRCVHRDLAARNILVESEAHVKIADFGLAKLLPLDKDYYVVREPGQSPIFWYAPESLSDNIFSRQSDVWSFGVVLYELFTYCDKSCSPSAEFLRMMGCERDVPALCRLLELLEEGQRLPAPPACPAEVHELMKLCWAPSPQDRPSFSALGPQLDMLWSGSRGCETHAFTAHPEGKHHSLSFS
The following applies: at 1 µM.

For assay [15], the target named is T3, Tyrosine-protein kinase JAK3 (Homo sapiens). The following applies: at 10 µM.
For assay [16], the target named is Mitogen-activated protein kinase 8 (Homo sapiens) (UniProt P45983). The following applies: at 1 µM.
Mitogen-activated protein kinase 8 (Homo sapiens), sequence (P45983 whole entry): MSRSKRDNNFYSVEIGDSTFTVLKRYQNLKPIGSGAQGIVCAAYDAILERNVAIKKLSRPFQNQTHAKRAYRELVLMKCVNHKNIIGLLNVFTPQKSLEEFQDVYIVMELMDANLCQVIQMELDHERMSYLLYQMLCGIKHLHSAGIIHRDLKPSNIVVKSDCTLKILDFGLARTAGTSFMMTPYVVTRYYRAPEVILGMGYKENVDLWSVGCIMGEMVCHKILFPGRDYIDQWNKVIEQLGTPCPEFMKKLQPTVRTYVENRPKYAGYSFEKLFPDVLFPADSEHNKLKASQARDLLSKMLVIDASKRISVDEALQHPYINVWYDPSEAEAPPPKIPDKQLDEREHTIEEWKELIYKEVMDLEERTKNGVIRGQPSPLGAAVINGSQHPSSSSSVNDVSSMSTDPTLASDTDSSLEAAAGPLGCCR
The target is the same in assay [17]. The following applies: at 10 µM.
For assay [18], the target named is Mitogen-activated protein kinase 9 (Homo sapiens) (UniProt P45984). The following applies: at 1 µM.
Mitogen-activated protein kinase 9 (Homo sapiens), sequence (P45984 whole entry, looked up): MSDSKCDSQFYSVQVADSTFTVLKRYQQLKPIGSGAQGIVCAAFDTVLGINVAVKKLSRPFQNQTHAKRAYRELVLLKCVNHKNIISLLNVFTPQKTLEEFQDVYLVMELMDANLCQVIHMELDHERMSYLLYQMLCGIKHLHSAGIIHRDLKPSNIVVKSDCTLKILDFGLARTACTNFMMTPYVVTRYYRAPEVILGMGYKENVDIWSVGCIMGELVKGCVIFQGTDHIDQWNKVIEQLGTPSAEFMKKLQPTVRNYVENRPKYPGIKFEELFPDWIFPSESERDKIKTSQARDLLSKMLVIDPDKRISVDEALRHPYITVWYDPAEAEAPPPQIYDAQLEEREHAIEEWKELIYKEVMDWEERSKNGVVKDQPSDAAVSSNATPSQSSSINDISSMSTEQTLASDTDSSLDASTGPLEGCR
Assay [19] shares this target. The following applies: at 10 µM.
For assay [20], the target named is Mitogen-activated protein kinase 10 (Homo sapiens) (UniProt P53779). The following applies: at 1 µM.
Mitogen-activated protein kinase 10 (Homo sapiens), sequence (P53779 whole entry): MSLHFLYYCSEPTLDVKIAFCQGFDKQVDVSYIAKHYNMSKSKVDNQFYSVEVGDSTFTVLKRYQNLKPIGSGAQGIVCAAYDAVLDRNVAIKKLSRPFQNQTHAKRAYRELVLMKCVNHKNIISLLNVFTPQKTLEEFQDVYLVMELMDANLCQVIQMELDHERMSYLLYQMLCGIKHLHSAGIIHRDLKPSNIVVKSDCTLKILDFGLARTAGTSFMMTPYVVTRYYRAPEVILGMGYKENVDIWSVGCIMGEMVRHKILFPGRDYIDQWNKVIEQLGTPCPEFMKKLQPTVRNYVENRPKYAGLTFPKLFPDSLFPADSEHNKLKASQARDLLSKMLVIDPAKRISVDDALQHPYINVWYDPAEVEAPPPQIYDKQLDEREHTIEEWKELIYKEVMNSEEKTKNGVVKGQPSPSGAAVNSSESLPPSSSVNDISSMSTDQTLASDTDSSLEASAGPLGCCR

Turning to `CCC(=O)Nc1ccc2ncnc(Nc3cccc(Br)c3)c2c1`, the residual activity in assay [1] was 79%; in assay [2], 102%; in assay [3], 100%; in assay [4] it was 89%; in [5] it was 83%; in assay [6], 96%. The residual activity came to 91% in assay [7]; 111% in assay [8]; 79% in assay [9]; 106% in [10]; 102% in assay [11]; 89% in assay [12]. Besides, the residual activity in assay [13] came to 107%; in [14], 99%; in [15], 100%; in assay [16], 94%; in assay [17] it was 76%; in assay [18], 105%. Besides, the residual activity in assay [19] was determined as 89%; in [20], 72%.

For the compound `CO[C@H]1C[C@@H]2CC[C@@H](C)[C@@](O)(O2)C(=O)C(=O)N2CCCC[C@H]2C(=O)O[C@H]([C@H](C)C[C@@H]2CC[C@@H](O)[C@H](OC)C2)CC(=O)[C@H](C)/C=C(\C)[C@@H](O)[C@@H](OC)C(=O)[C@H](C)C[C@H](C)/C=C/C=C/C=C/1C`, the residual activity in [1] was 89%; in [2] it was 92%; in assay [3], 101%; in [4] it was 74%; in assay [5] it was 71%; in assay [6] it was 107%. Moreover, the residual activity in assay [7] amounted to 154%; in [8], 126%; in assay [9], 99%; in assay [10] it was 101%; in [11], 113%; in assay [12], 101%. Also, the residual activity was found to be 160% in assay [13]; 103% in assay [14]; 124% in assay [15]; 107% in assay [16]; 90% in assay [17]; 111% in [18]. The residual activity came to 96% in assay [19] and 108% in assay [20].

For `O=C1Nc2ccc(Br)cc2/C1=C\c1cc2c([nH]1)CCCC2`, the residual activity is 79% in assay [1]; 82% in assay [6]; 77% in [7]; 114% in assay [8]; 63% in [9]; 105% in [12]. Also, the residual activity was determined as 99% in [13]; 108% in assay [14]; 101% in [15]; 114% in assay [16]; 114% in [17]; 101% in [18].

With `Cc1cccc(-c2[nH]c(C(C)(C)C)nc2-c2ccc3c(c2)OCO3)n1`, the residual activity in [1] turned out to be 89%; in assay [4] it was 87%; in assay [5], 75%; in [8], 104%; in assay [9], 88%; in [10], 96%. Also, the residual activity is 103% in assay [11], 97% in [17], 94% in assay [19] and 90% in [20].

For `CC[n+]1c(/C=C/N(C)c2ccccc2)n(-c2ccccc2)c2ccc(-c3nc4ccccc4s3)cc21`, the residual activity in assay [1] worked out at 86%; in [2], 100%; in assay [3], 92%; in [4], 96%; in [5], 92%; in assay [6], 113%. For the same compound, the residual activity in assay [7] was found to be 78%; in assay [8], 111%; in [9] it was 87%; in assay [10], 101%; in assay [11], 92%; in assay [12], 121%. The residual activity was 150% in [13]; 118% in assay [14]; 149% in assay [15]; 119% in assay [16]; 95% in [17]; 113% in assay [18]. In addition, the residual activity in assay [19] was found to be 102%; in [20] it was 91%.

For the compound `c1ccc2c(-c3ccncc3)c[nH]c2c1`, the residual activity in [1] was found to be 70%; in assay [2] it was 97%; in [3], 87%; in assay [4] it was 76%; in [5] it was 57%; in assay [6] it was 94%. Further, the residual activity stood at 99% in [7]; 83% in assay [9]; 101% in assay [10]; 95% in assay [11]; 97% in assay [12]; 101% in [13]. For the same compound, the residual activity in assay [14] came to 103%; in [16], 97%; in [17] it was 78%; in assay [18], 107%; in assay [19], 93%.
